TDP1 cell CPT: growth inhibition of DT40 Tdp1-/-;hTDP1 cells with camptothecin (screen for TDP1 inhibitors) | chicken DT40 Tdp1-/-;hTDP1 cells + 20 nM CPT, ATP luminescence, 48 h | Potency, µM (highest dose often 46.2 µM), for the others: top-dose activity change, negative = growth inhibition, usual class: inhibitors | hit rate 12% among 420,000 | AID 686979; note: potency is the fitted concentration of half-maximal effect; % is set by controls: 0 for no effect and ±100 for the full control effect; nearly all actives have a fitted effect of over 55% in size
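Chicken DT40 Tdp1-/- cells stably complemented with human TDP1 were seeded at 400 cells/well in medium containing 20 nM camptothecin, exposed to pin-transferred compounds, and grown at 37 °C for at least 48 hr. Viability was read as ATP luminescence.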
IL-1B inflam inh: inhibitors of inflammasome signaling (IL-1 beta secretion); THP-1 LPS/ATP IL-1B secretion, AlphaLISA, 16 h; active compounds read low; AID 743279; hit rate 4.7% among 360,000; activity change, % at 57.5 µM; in the data active = activity change below about -50%; inconclusive = mostly about -30% to -49%; note: % is set by controls: 0 for no effect and ±100 for the full control effect
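THP-1 cells pretreated 1 hr with compounds (up to 57.5 uM final), then stimulated with LPS (250 ng/mL final) plus ATP (1.25 mM final); secreted IL-1B measured by AlphaLISA after 16 hr, decreased signal indicating inhibition.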
TGFb inhibitor: inhibitors of TGF-b signaling. AID 588855. Potency, µM (titrated, usually from 46.1 µM), inactives show top-dose activity, negative = inhibition, most hits filed as inhibitors. hit rate 1.2% among 410,000. HepG2 CAGA-GFP TGF-b/SMAD3 reporter, GFP fluorescence, 18 h; TGF-beta stimulated, 500 pg/mL final; note: potency is the fitted concentration of half-maximal effect; % is set by controls: 0 for no effect and ±100 for the full control effect; nearly all actives have a fitted effect of over 65% in size
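Inhibition was scored as loss of TGF-beta-induced (500 pg/mL final, 18 hours, 37 degrees C) GFP in HEPG2 cells carrying a CAGA-GFP reporter, in DMEM with 1% FBS. Well GFP was summed per cell; Activity was normalised to unstimulated and stimulated DMSO wells, then concentration-response fitting.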
HepG2 tox: kills HepG2 cells in TGF-b inhibitor counter-screen; HepG2 CAGA-GFP viability, ATP luminescence, 18 h; Potency, µM (highest dose often 46.1 µM), inactives show top-dose activity change, negative = cytotoxicity, actives largely listed as cytotoxic; hit rate 0.76% among 410,000; AID 588856; note: potency is the fitted concentration of half-maximal effect
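CellTiter-Glo luminescence gave cytotoxicity after 18 hours at 37 degrees C. The cells were HepG2 CAGA-GFP in 1% FBS DMEM, stimulated with 500 pg/mL TGF-beta after compound addition. %Activity was normalised to no-cell wells (complete cell-killing) and DMSO (no toxicity), and curves were fitted and classified.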
DT40 TDP1 no CPT: qHTS for Inhibitors of human tyrosyl-DNA phosphodiesterase 1 (TDP1): qHTS in cells in absence of CPT. DT40 Tdp1-/- hTDP1 cells, no CPT, ATP luminescence, 48 h. Potency, µM (doses to about 46.2 µM), without a hit: top-dose activity change, negative = growth inhibition, hits mostly inhibitors. hit rate 15% among 420,000; note: potency is the fitted concentration of half-maximal effect; % is set by controls: 0 for no effect and ±100 for the full control effect; nearly all actives have a fitted effect of over 55% in size
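Compound effects on proliferation are scored in DT40 Tdp1-/-;hTDP1 cells in the absence of CPT. ATP levels (CellTiter-Glo luminescence) are recorded after a ≥48 hr, 37 °C incubation.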
S-ASM inh: inhibitors of human secretory acid sphingomyelinase; placental ASM, HMU-PC fluorogenic substrate, 60 min; hit rate 0.006% among 340,000; Potency, µM (top dose mostly 57.5 µM), for the others: at the top dose activity change, negative = inhibition, usual class: inhibitors; note: potency is the fitted concentration of half-maximal effect
Target sequence (P17405 47-631 limits assumed): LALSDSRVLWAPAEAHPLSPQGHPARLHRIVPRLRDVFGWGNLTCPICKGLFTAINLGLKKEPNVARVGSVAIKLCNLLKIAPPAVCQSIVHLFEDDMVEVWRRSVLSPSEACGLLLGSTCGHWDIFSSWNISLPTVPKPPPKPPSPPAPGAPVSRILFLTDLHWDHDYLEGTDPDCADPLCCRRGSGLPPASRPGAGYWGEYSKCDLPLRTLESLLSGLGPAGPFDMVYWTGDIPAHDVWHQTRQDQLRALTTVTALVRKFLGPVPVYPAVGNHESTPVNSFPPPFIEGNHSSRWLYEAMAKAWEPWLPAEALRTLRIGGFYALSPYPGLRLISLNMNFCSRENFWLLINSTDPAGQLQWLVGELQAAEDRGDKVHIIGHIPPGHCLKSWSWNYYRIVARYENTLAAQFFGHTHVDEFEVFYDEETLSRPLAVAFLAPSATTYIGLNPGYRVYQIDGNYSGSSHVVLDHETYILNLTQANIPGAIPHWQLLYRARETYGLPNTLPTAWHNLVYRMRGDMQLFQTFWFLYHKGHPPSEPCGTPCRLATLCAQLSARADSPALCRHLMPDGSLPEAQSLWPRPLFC
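Fluorescence read-out (Ex 386 nm, Em 447 nm) after stopping the reaction at pH 10. Enzyme: ASM from human placenta; substrate HMU-PC0, 9 uM final; 60 min, 37 °C. Compound preincubation 10 min, ambient temperature.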
The depositor's hits bear a star; i = inactive; u = inconclusive; x = no result given. In the library only some 19% were active in any assay of this set; here they are far more common. Unless noted, calls come from the whole dose curve; as a rule, active = well fitted curve in the direction sought with a large enough effect; inconclusive = small, poorly fitted or top-dose-only effect, or another doubt; inactive = no such curve, though single readings can be large; an effect the other way counts as inactive or inconclusive.

SMILES	TDP1 cell CPT	IL-1B inflam inh	TGFb inhibitor	HepG2 tox	DT40 TDP1 no CPT	S-ASM inh
Cc1ccc(-n2cc(CNCCn3nc(C)cc3C)c(-c3ccc(F)cc3)n2)cc1	15µM*	-91*	u	-65%	23µM*	-1%
O=C(CSc1ccccn1)Nc1ccc(F)c([N+](=O)[O-])c1	u	-76*	-8%	-12%	u	0%
O=C(NCN1CCc2ccccc2C1)c1cnccn1	u	11	u	-19%	23µM*	7%
Cc1ccc(CNc2cc(-c3nn4c(C)nnc4s3)ccc2C)s1	u	16	32%	-26%	u	31%
O=C(O)C(Oc1ccc2cc(-c3ccc(Cl)cc3)c(=O)oc2c1)c1ccccc1 (configuration not stated)	-7%	-7	14%	-23%	0%	i
CN(C)S(=O)(=O)c1cccc(C(=O)Nc2ccccc2)c1	0%	10	-26%	-6%	-22%	5%
O=C(CSc1nc2c([nH]c3ccccc32)c(=O)n1-c1cccc(Cl)c1)NCC1CCCO1 (configuration not stated)	-17%	x	16%	-9%	-19%	x
O=C(CCNS(=O)(=O)c1ccc2c(c1)CCN2C(=O)C1CC1)Nc1ccc(OC(F)(F)F)cc1	u	x	-5%	-6%	u	x
Cc1cc(SCC(=O)N/N=C/c2ccc(C(=O)O)cc2)nc2ccccc12	9%	29	13%	8%	0%	5%
O=C(NCc1ccccc1)c1ccc(NC(=O)C2CCCCC2)cc1	-19%	65	-13%	-12%	-27%	0%
COc1ccc(-c2ccc3[nH]c4c(c3c2)CCN2C[C@@H]([C@H](C)O)[C@@H](N(C)C(=O)Nc3cc(Cl)cc(Cl)c3)C[C@@H]42)cc1	9.2µM*	0	u	-63%	4.6µM*	x
Clc1ccc2c(NCc3ccccc3)ccnc2c1	u	-99*	u	-28%	10µM*	17%
CCOC(=O)C1CCN(C2=NC(=O)/C(=C/c3ccc(OC)c(OC)c3)S2)CC1	-14%	-18	-1%	-23%	u	48%
NS(=O)(=O)c1ccc(Nc2c([N+](=O)[O-])cncc2[N+](=O)[O-])cc1	u	58	u	-27%	u	-4%
Cc1ccc(C(=O)c2oc3ccccc3c2N)cc1	16µM*	-10	24%	-2%	u	-3%
Cn1nc(-c2ccccc2)nc1-c1ccccc1	u	24	23%	5%	-27%	1%
COC(=O)Cc1ccc(NC(=S)N2CCC(Cc3ccccc3)CC2)cc1	-29%	14	-3%	-5%	u	2%
COC(=O)c1ccc(CSc2nnc(CNC(=O)COc3ccc(Cl)cc3)o2)o1	16µM*	-11	-13%	3%	u	-1%
CN(CCNC(=O)CN1C(=O)CSc2ccc(S(=O)(=O)N3CCCC3)cc21)Cc1ccccc1	-21%	-15	-12%	-2%	-12%	3%
CCN(C(=O)c1ccccc1F)c1nc(-c2ccc(OC)cc2)cs1	21µM*	0	-2%	-7%	21µM*	-2%
Fc1ccc(-c2cc(-c3ccc(F)cc3)c3c(n2)-c2cc(F)ccc2OC3)cc1	u	x	9%	-31%	-21%	x
CCc1nnc2c3ccccc3nc(N3CCN(c4cc(C)ccc4C)CC3)n12	u	x	-14%	-2%	1.3µM*	x
O=C1CCCc2nn(-c3ccccc3)c(-c3ccncc3)c21	u	0	u	12%	16µM*	1%
Cc1cc(C)c2c(c1)c(C)cc1nnc(SCC(=O)c3ccc(F)cc3)n12	u	x	-26%	-3%	u	x
COc1ccc(NC(=O)C(C)N(C)Cc2ccc3ccccc3c2)cc1 (configuration not stated)	u	u	-20%	-37%	13µM*	-2%
SMILES	TDP1 cell CPT	IL-1B inflam inh	TGFb inhibitor	HepG2 tox	DT40 TDP1 no CPT	S-ASM inh
O=C(N/N=C/c1ccc([N+](=O)[O-])o1)c1ccncc1	9.2µM*	7	u	i	9.2µM*	-5%
Cc1ccc(S(=O)(=O)N2CCN(C(=O)c3cc(-c4cccs4)nn3-c3ccccc3)CC2)cc1	13µM*	0	-8%	1%	18µM*	2%
COc1ccc(-n2c(N)c(C(=O)NCc3ccco3)c3nc4ccccc4nc32)c(OC)c1	23µM*	-18	u	12%	u	i
O=C(NNC(=S)NC1CCCCC1)c1ccc2c(c1)OCO2	u	21	-13%	-22%	18µM*	0%
CC1c2ccccc2CN1NC(=O)c1ccc(Cl)c(S(N)(=O)=O)c1 (configuration not stated)	-2%	x	x	x	5%	x
N#Cc1c(-c2cccs2)cc(-c2cccnc2)nc1N	u	35	u	-4%	u	i
CC1CCCN(C2=NC(=O)/C(=C/c3cn(-c4ccccc4)nc3-c3cccc(S(=O)(=O)N(C)C)c3)S2)C1 (configuration not stated)	16µM*	-17	17%	39%	12µM*	21%
CC1CCCN(CCCNS(=O)(=O)c2ccc3c(c2)CCN3C(=O)C2CC2)C1 (configuration not stated)	5%	0	13%	-6%	3%	0%
CC(C)c1cccc(-c2csc(C(C)(O)c3ccncc3)n2)c1 (configuration not stated)	12µM*	10	u	-29%	13µM*	x
COc1ccc(-c2cc(C(F)(F)F)nc(-n3cncn3)n2)cc1	-15%	-11	-10%	-13%	-27%	13%
CC(C)(C)OC(=O)NCCC(=O)N/N=C/c1cccc2cccnc12	u	51	1%	-23%	u	2%
O=C(CCNS(=O)(=O)c1ccc2c(c1)CCN2C(=O)C1CC1)N1CCN(c2cccc(C(F)(F)F)c2)CC1	2.1µM*	x	u	-28%	1.6µM*	x
COc1ccc(NC(=O)C(=O)NCCc2csc(-c3ccc(Cl)cc3)n2)cc1	-16%	x	6%	-8%	-12%	x
COc1ccc(S(=O)(=O)NCCCO)cc1-c1nnc2c3ccccc3c(C)nn12	x	x	27%	-9%	x	x
CC(C)(C)c1csc(NC(=O)Cc2ccc(S(=O)(=O)N3CCOCC3)s2)n1	u	u	-26%	2%	15µM*	x
CCN1CCN(c2ccc(S(=O)(=O)N3CCCCC3)cc2NC(=O)/C=C/c2ccc(Cl)cc2)CC1	u	-93*	u	-93%	u	-2%
CC12CC(NC(=O)N1c1cccc(C(=O)Nc3ncn[nH]3)c1)c1ccccc1O2 (configuration not stated)	1%	-68*	-19%	3%	-3%	-1%
CCOC(=O)C1CCN(c2nc(-c3ccc(Br)cc3)nc3ccccc23)CC1	5.8µM*	0	u	4%	4.1µM*	-16%
Cc1nc(-c2ccc(F)cc2)c(CC(=O)N(C)CC(=O)Nc2ccc(Cl)c(C(F)(F)F)c2)s1	u	-20	18µM*	-82%	u	u
C#CCn1cc(/C=N/NC(=O)COc2cccc3cccnc23)c2ccccc21	u	-1	-25%	-26%	u	6%
